From PubChem
Sampled rows, rich in hits. Any-hit rate of the full collection: about 2.9%.
SKN-1 inh: C. elegans SKN-1 inhibition; 0.49% of 360,000 active; C. elegans VP596 Pgst-4::GFP/RFP ratio, acrylamide-induced, 24 h; inhibition, % at 21.8 µM; AID 624304;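 active means interference check ratio from 0.5 to 1.5 plus GFP to RFP signal ratio inhibition reaching or exceeding a fixed threshold, cut at about 30% in these data, passing the limit was not always enough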
PGE2 EP2 inh: EP2 receptor (human) inhibition. P43116. C6 glioma cells expressing human EP2, cAMP TR-FRET; cells stimulated with saturating PGE2. inhibition, % at 25 µM. 0.52% of 260,000 active;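 active means percent inhibition above 40 after rounding to a whole number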;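 further: rat C6 glioma host cells with rolipram phosphodiesterase inhibitor present; the protocol text gives 20 µM as final concentration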
Target sequence (P43116 whole entry, looked up): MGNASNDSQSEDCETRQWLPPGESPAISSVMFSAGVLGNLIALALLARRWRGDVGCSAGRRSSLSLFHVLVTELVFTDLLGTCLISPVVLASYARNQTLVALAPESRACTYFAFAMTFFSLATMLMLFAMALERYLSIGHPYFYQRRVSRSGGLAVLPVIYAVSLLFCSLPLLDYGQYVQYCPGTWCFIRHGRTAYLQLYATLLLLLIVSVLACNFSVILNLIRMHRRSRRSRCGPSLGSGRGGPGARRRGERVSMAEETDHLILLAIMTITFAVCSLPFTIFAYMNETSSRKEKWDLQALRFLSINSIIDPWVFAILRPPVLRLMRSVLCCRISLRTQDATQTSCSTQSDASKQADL
PG9 Ab binder: binds the HIV-1 gp120 antibody PG9; TR-FRET gp120-PG9 antibody binding; inhibition, % at 6.7 µM; 0.43% of 360,000 active; AID 624416; in the data active means inhibition above about 8.5%
RAM inhibit: yeast RAM network inhibition. AID 868. 1.8% of 190,000 active. S. cerevisiae dse1pr::URA3 reporter, 5-FOA growth OD615, 2 d; analog-sensitive cbk1-as2 kinase mutant strain. inhibition, % at 50 µM;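 active means inhibition above a set limit, 3 SD over mean compound inhibition, cut at about 8.4% in these data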;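 further: inhibition rescues growth on 5-FOA so higher OD means more RAM inhibition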
EP2 modulator: EP2 receptor (human) modulation. induction, % at 25 µM. P43116. 0.83% of 260,000 active. EP2-expressing cells, cAMP HTRF FRET, PGE2 co-stimulation;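 active means compounds whose cAMP rise, as percent of the full-agonist control response, exceeds 60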;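 further: rat C6 glioma line stably carrying human EP2 under a CMV promoter; the protocol text gives 20 µM as final concentration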
NR1D1 modulator: Rev-erb alpha (human) modulation; 0.79% of 370,000 active; Rev-erbα–FITC-DNA binding, fluorescence polarization, 90 min; activity, % at 10 µM; P20393;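 active means activity above about 14%, limit read from the data; passing the limit was not always enough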
Numbers stand for hits; i = inactive; nt = no result shown; ! = not active in a repeat.

SMILES	SKN-1 inh	PGE2 EP2 inh	PG9 Ab binder	RAM inhibit	EP2 modulator	NR1D1 modulator
O=C(CN1CCOCC1)Nc1sc2c(c1C(=O)c1ccc(Cl)cc1)CCC2	nt	i	nt	nt	62	nt
Cc1c(Cl)cnc(NC(=O)COC(=O)c2ccncc2)c1Cl	i	nt	i	nt	nt	i
Cn1nnnc1SCc1cccc2ccccc12	i	i	i	i	i	i
CCCCCCCCCCCCCCCC[n+]1cccc2ccccc21	53	i	i	i	i	i
O=C(c1ccncc1)N1CCC(O)(c2ccccn2)CC1	nt	nt	nt	nt	i	nt
O=C1C=CC(=O)N1c1ccc(OC(F)F)cc1	i	109	i	i	i	i
CCOCC(=O)Nc1c(C(=O)Nc2ccc(OC)cc2OC)oc2ccccc12	i	i	i	11	i	i
Cc1ccc(C(=O)CC(=O)c2cc(Cl)ccc2O)cc1	i	i	i	10	i	i
Cc1ccccc1C1C(C#N)=C(N)NC(S)=C1C#N (configuration not stated)	nt	i	nt	nt	71	nt
Nc1ccn([C@H]2O[C@H](CO)[C@@H]3[O][Sn]([c]4ccccc4)([c]4ccccc4)[O][C@@H]32)c(=O)n1	nt	42	nt	nt	i	nt
Cc1cccc(Cc2cnc(NC(=O)c3ccc(C)o3)s2)c1	i	i	i	8.8	i	i
COc1ccc(N=CC2=C(O)CC(c3ccccc3)CC2=O)c(OC)c1 (configuration not stated)	i	i	i	i	i	i
COc1ccc(CNC2(c3ccccc3OC)CCCC2)cc1Cn1ccnc1	nt	i	nt	nt	i	nt
CCOC(=O)c1c(N)nn(C(=O)CC)c1-c1ccccc1	i	i	i	i	i	i
CC(=O)Nc1cnc(NC(=O)C(C)C)cc1C	nt	i	nt	nt	i	nt
COc1ccccc1-n1cc(C(=O)c2cc(Cl)ccc2O)cc(C#N)c1=O	i	i	i	9.7	i	i
ONC(=Nc1ccccc1Cl)c1ccccc1Cl	i	i	i	nt	71	i
O=C(O)c1cccc(N=Nc2c(S(=O)(=O)O)ccc3c2C(=O)c2ccccc2C3=O)c1O	nt	46	nt	nt	i	nt
NCC(O)c1ccc(O)c(O)c1 (configuration not stated)	i	i	i	nt	66	i
CC(/C=C1\N=C(SCc2ccccc2Cl)SC1=O)=C\c1ccccc1	i	i	i	10	i	i
CC1OC(CC(=O)O)CC2=C1C(=O)c1c(O)cccc1C2=O (configuration not stated)	i	nt	13	nt	nt	i
CCOC(=O)c1ccc(CN2C(=O)c3ccccc3S2(=O)=O)cc1	i	nt	i	nt	nt	i
Cc1nn(-c2ccc([N+](=O)[O-])cc2)c2c1C(c1cccc(Br)c1)N1C(=N2)C(=O)Nc2ccccc21 (configuration not stated)	i	i	i	10	i	i
c1ccc(C2(Cn3ccc4ccccc43)OCCO2)cc1	44	i	i	i	i	i
CCCSC1=N/C(=C\c2ccc3c(c2)OCO3)C(=O)S1	i	i	i	10	i	i
SMILES	SKN-1 inh	PGE2 EP2 inh	PG9 Ab binder	RAM inhibit	EP2 modulator	NR1D1 modulator
CCOc1ccc(-c2nc(N)ncc2Oc2cccc(OC)c2)c(O)c1	37	i	i	i	i	i
CCC(c1ccc(O)c(O)c1)C(CC)c1ccc(O)c(O)c1 (configuration not stated)	i	nt	nt	nt	nt	nt
O=C(Nc1ccc(Cc2ccncc2)cc1)c1ccc2c(c1)OCO2	nt	i	nt	nt	i	nt
COc1ccccc1NC(=O)c1ccc(CN2CCOCC2)cc1	36	i	i	i	i	i
COc1ccc(-c2cc(-c3cc(OC)ccc3O)[nH]n2)cc1	i	i	i	i	i	i
CN1c2ncccc2C(=O)NC12CCN(C(=O)c1cscn1)CC2	nt	nt	nt	nt	i	nt
Cc1cccc(C)c1NC(=O)CSc1nc2cc3c(cc2cc1C#N)OCCO3	nt	i	nt	nt	i	nt
Cc1cc2ncn(/N=C/c3ccc(-c4ccccc4)o3)c2cc1C	i	i	i	9.5	i	i
Cc1ccc(NC(=O)CN2CCC(n3nnc4cc(C(F)(F)F)ccc43)CC2)c(C)c1	nt	i	nt	nt	i	nt
NC1=NC(=O)C(CC(=O)Nc2cc(Cl)ccc2Cl)S1 (configuration not stated)	nt	i	nt	nt	i	nt
CCNC(=S)N1C2CCCC1CC(NC(=O)C1CC1)C2 (configuration not stated)	nt	i	nt	nt	i	nt
COc1ccc2c(c1)cc(C)c1nn(CC(=O)N3CCOCC3)c(=O)n12	nt	nt	nt	nt	i	nt
CC(=O)N1CCN(C(=O)c2ccc(-c3cccc(C(F)(F)F)c3)o2)CC1	i	nt	i	nt	nt	i
Fc1cccc(CO/N=C/c2c(-c3ccccc3)nc3ccc(Cl)cn23)c1	i	i	i	9.1	i	i
CC(Cc1ccccn1)N(C)C(=O)COc1ncnc2ccccc12 (configuration not stated)	nt	i	nt	nt	i	nt
Cc1ccc2nc(N3C(=O)C(O)=C(C(=O)c4ccco4)C3c3ccc(C)o3)sc2c1 (configuration not stated)	i	nt	i	nt	nt	i
CCCc1c(C(=O)N/N=C/c2ccc(C)o2)nnn1-c1nonc1N	i	nt	i	nt	nt	i
COc1cc(C(=O)Nc2cc(-c3nc4cc(C)ccc4o3)ccc2C)cc(OC)c1OC	i	i	i	i	i	i
COC(=O)CNc1n[nH]c(=S)[nH]c1=O	i	86	i	i	i	i
O=C(Nc1ccc(N2CCCC2)cc1)c1ccccc1F	i	i	i	i	i	i
CC[C@@H]1CCC[C@@H](O)[C@@H](C)C(=O)O[C@H](C)[C@@H](C)C/C=C(C)/C(OC)=C\C(=O)N(C)C([C@@H](C)CC)C(=O)N(C)[C@@H](C(C)C)C(=O)N(C)[C@@H](COC)C(=O)N2CCC[C@H]2C(=O)N(C)[C@@H](C(C)C)C(=O)N2CCC[C@H]2C(=O)O1 (some centres not stated)	44	nt	i	nt	nt	i
Cc1[nH][nH]c(=O)c1C(c1cn(-c2ccccc2)nc1-c1cccs1)c1c(C)[nH][nH]c1=O	nt	i	nt	nt	i	nt
Nc1c(C(=O)O)ccc2c1C(=O)c1ccccc1C2=O	i	i	i	i	i	i
COc1ccccc1-c1c(C#N)c(N)nc(OC)c1C#N	nt	i	nt	nt	i	nt
Cc1c(C(=O)Oc2cccc3ccccc23)cnn1-c1ccccc1	i	i	i	8.6	i	i
CCCCCn1c(CN2CCN(c3cccc(Cl)c3)CC2)nc2c1c(=O)[nH]c(=O)n2C	i	i	i	i	i	i
CSc1nc(C)cc(Nc2ccc(O)c(CN3CCCCC3)c2)n1	nt	45	nt	nt	i	nt
Nc1nc(Nc2ccc(Cl)cc2)nc(NCc2ccco2)c1[N+](=O)[O-]	i	i	i	nt	65	i
CCc1cccc(CC)c1NC(=O)CSc1nc2cc3c(cc2cc1C#N)OCCO3	nt	i	nt	nt	63	nt
O=C(CNc1ccc(Br)cc1)c1ccccc1	36	i	i	i	i	i
